Paper PMC5540273 (PLoS ONE, 2017)

Tested on: SIK2
Conditions: concentration: 1 μM,replicates: in singlicate; n = 1
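Further: KINOMEscan kinase panel screen.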

`Cc1ccn2nc(-c3ccc(F)cc3)c(-c3ccncc3)c2c1.Cl` [GW457859] and `Cc1cccc2c(-c3ccncc3)c(-c3ccc(F)cc3)nn12.Cl` [GW461487] are the same in “%Inh” value: 0% for the first, 0% for the second.

First: CS(=O)c1ccc(-c2coc3ccc(-c4n[nH]c(=O)o4)cc23)cc1 (centres unmarked)
Second: O=c1[nH]cc(-c2ccc(O)cc2)c2sc(-c3ccncc3)cc12 [GSK1033723]
The “%Inh” value of the first is higher: 11% for the first, 0% for the second.

First: C[C@@H](Oc1cc(-n2cnc3cc(-c4cnn(C)c4)ccc32)sc1C(N)=O)c1ccccc1Cl [GSK580432]
Second: C[C@@H](Oc1cc(-n2cnc3ccc(-c4ccncc4)cc32)sc1C(N)=O)c1ccccc1Cl [GSK483724]
The “%Inh” value of the first is higher: 74% for the first, 0% for the second.

Compared with `CN1CCN(CCCNc2nccc(-c3c(-c4ccc(F)cc4)nn4cc(C(N)=O)ccc34)n2)CC1` [GW622475], `COC(=O)c1cccc(NC(=O)NC2CCN(c3ccnc(NCc4ccc(F)cc4)n3)CC2)c1` [GSK1379860] is lower in “%Inh” value: 9% for the first, 0% for the second.

First: CS(=O)(=O)c1cccc(CNc2nc(Nc3ccc4c(c3)[C@@H]3C[C@@H]4CNC3=O)ncc2C(F)(F)F)c1
Second: CN(c1ccccc1CNc1nc(Nc2ccc3c(c2)CC(=O)N3)ncc1C(F)(F)F)S(C)(=O)=O
The “%Inh” value of the first is higher: 47% for the first, 40% for the second.

`COc1cc(Nc2nccc(N3CCC(NC(=O)c4cccc(C#N)c4)C3)n2)cc(OC)c1OC` (centres unmarked) [GSK1379751] and `COc1ccc(Nc2nccc(N3CCC(NC(=O)c4cccc(C#N)c4)C3)n2)cc1` (centres unmarked) [GSK1379730] are the same in “%Inh” value: 0% for the first, 0% for the second.

Going from `COc1cccc(OC)c1C(=O)Nc1cccc(-c2nn3ccccc3c2-c2ccnc(Nc3cccc(F)c3)n2)c1` [GSK361065] to `CC(C)c1nc(-c2cccc(NS(=O)(=O)c3ccccc3)c2)c(-c2ccnc(Nc3ccc4c(c3)CN(C)CC4)n2)s1` [GSK1649598], the “%Inh” value rises from 0% to 87%.

First: O=C(NOCC1CC1)c1cc(Br)c(F)c(F)c1Nc1ccc(I)cc1Cl
Second: O=C(NCC1CC1)c1ccc(-c2cc(C(=O)NC3CC3)ccc2F)cc1 [GW810445]
The “%Inh” value of the first is higher: 21% for the first, 0% for the second.

Going from `CNC(=O)c1ccccc1Nc1nc(Nc2cccc(CS(C)(=O)=O)c2)ncc1C.O=CO` [GSK1520489] to `CC(=O)Nc1nc2cnc(Nc3cc(NC(=O)c4cccc(CC(C)(C)C#N)c4)ccc3C)nc2s1`, the “%Inh” value falls from 95% to 0%.

Going from `C[C@@H]1CNc2c(sc3ccc4nc(-c5ccc(O)cc5)ccc4c23)C(=O)N1` to `CC(C(=O)NC1CCN(c2ccnc(Nc3ccc(F)cc3)n2)C1)c1ccc(Cl)cc1` (centres unmarked) [GSK1379713], the “%Inh” value falls from 16% to 0%.

Going from `O=C(Nc1cccc(Oc2ccc3nccn3n2)c1)Nc1cccc(C(F)(F)F)c1` to `O=C(Nc1ccccc1)c1cccc(Oc2ccc3nccn3n2)c1`, the “%Inh” value falls from 16% to 0%.

First: NC(=O)Nc1sc(-c2ccc(F)cc2)cc1C(N)=O [GW789449]
Second: NC(=O)c1ccc(-c2cc3ncnc(SCC(=O)O)c3s2)cc1
The “%Inh” value of the first is higher: 16% for the first, 7% for the second.

Compared with `Cc1n[nH]c2cc(Nc3ccnc(Nc4cccc(CN5CCOCC5)c4)n3)ccc12` [GW682569], `Cc1ccc2c(-c3ccnc(Nc4ccc(C(F)(F)F)cc4)n3)cnn2n1` [GW819776] is lower in “%Inh” value: 33% for the first, 2% for the second.

Going from `COC(=O)Nc1nc2cc(Oc3ccc(NC(=O)Nc4cc(C(F)(F)F)ccc4Cl)cc3)ccc2[nH]1.Cl` [GW697465] to `Cn1ccc2ncnc(Oc3ccc(NC(=O)Nc4cccc(C(F)(F)F)c4)c(F)c3)c21`, the “%Inh” value rises from 0% to 3%.

First: O=C1NCCc2[nH]c(-c3ccncc3)cc21
Second: COc1cccc(C2=C(Nc3cccc(Cl)c3)C(=O)NC2=O)c1 [SB-341556]
The “%Inh” value of the first is lower: 34% for the first, 99.9% for the second.

First: Cl.Cl.NC[C@H](CC1CCCCC1)NC(=O)c1ccc(-c2ccnc3[nH]ccc23)s1 [GSK1581428]
Second: CC(=O)Nc1ccc(-c2cc3ncnc(SCC(=O)O)c3s2)cc1
The “%Inh” value of the first is lower: 16% for the first, 24% for the second.

Compared with `O=C(Nc1ccc(Oc2ccc3nc(NC(=O)C4CC4)cn3n2)c(F)c1)c1cccn(-c2ccccc2)c1=O`, `c1ccc(Oc2ccc(Nc3ccnc4ccc(-c5ccccn5)cc34)cc2)cc1` [GW407034] is lower in “%Inh” value: 8% for the first, 0% for the second.

First: Cn1ccc2ncnc(Oc3ccc(NC(=O)Nc4cncc(C(F)(F)F)c4)c(Cl)c3)c21
Second: Cn1ccc2ncnc(Oc3ccc(NC(=O)Nc4cnn(C(C)(C)C)c4)c(Cl)c3)c21
The “%Inh” value of the first is lower: 0% for the first, 10% for the second.

With `CCn1c(-c2nonc2N)nc2cncc(Br)c21` [SB-738004] the “%Inh” value was 7%.

Tested on: SIK
Conditions: concentration: 1 μM,replicates: in singlicate; n = 1

`Cc1ccn2nc(-c3ccc(F)cc3)c(-c3ccncc3)c2c1.Cl` [GW457859] and `Cc1cccc2c(-c3ccncc3)c(-c3ccc(F)cc3)nn12.Cl` [GW461487] are the same in “%Inh” value: 0% for the first, 0% for the second.

Compared with `CS(=O)c1ccc(-c2coc3ccc(-c4n[nH]c(=O)o4)cc23)cc1` (centres unmarked), `O=c1[nH]cc(-c2ccc(O)cc2)c2sc(-c3ccncc3)cc12` [GSK1033723] is lower in “%Inh” value: 2% for the first, 0% for the second.

Going from `C[C@@H](Oc1cc(-n2cnc3cc(-c4cnn(C)c4)ccc32)sc1C(N)=O)c1ccccc1Cl` [GSK580432] to `C[C@@H](Oc1cc(-n2cnc3ccc(-c4ccncc4)cc32)sc1C(N)=O)c1ccccc1Cl` [GSK483724], the “%Inh” value falls from 65% to 11%.

First: CN1CCN(CCCNc2nccc(-c3c(-c4ccc(F)cc4)nn4cc(C(N)=O)ccc34)n2)CC1 [GW622475]
Second: COC(=O)c1cccc(NC(=O)NC2CCN(c3ccnc(NCc4ccc(F)cc4)n3)CC2)c1 [GSK1379860]
The “%Inh” value of the first is higher: 7% for the first, 5% for the second.

Compared with `CS(=O)(=O)c1cccc(CNc2nc(Nc3ccc4c(c3)[C@@H]3C[C@@H]4CNC3=O)ncc2C(F)(F)F)c1`, `CN(c1ccccc1CNc1nc(Nc2ccc3c(c2)CC(=O)N3)ncc1C(F)(F)F)S(C)(=O)=O` is lower in “%Inh” value: 45% for the first, 16% for the second.

Compared with `COc1cc(Nc2nccc(N3CCC(NC(=O)c4cccc(C#N)c4)C3)n2)cc(OC)c1OC` (centres unmarked) [GSK1379751], `COc1ccc(Nc2nccc(N3CCC(NC(=O)c4cccc(C#N)c4)C3)n2)cc1` (centres unmarked) [GSK1379730] is higher in “%Inh” value: 0% for the first, 18% for the second.

Compared with `COc1cccc(OC)c1C(=O)Nc1cccc(-c2nn3ccccc3c2-c2ccnc(Nc3cccc(F)c3)n2)c1` [GSK361065], `CC(C)c1nc(-c2cccc(NS(=O)(=O)c3ccccc3)c2)c(-c2ccnc(Nc3ccc4c(c3)CN(C)CC4)n2)s1` [GSK1649598] is higher in “%Inh” value: 25% for the first, 99.6% for the second.

Compared with `O=C(NOCC1CC1)c1cc(Br)c(F)c(F)c1Nc1ccc(I)cc1Cl`, `O=C(NCC1CC1)c1ccc(-c2cc(C(=O)NC3CC3)ccc2F)cc1` [GW810445] is higher in “%Inh” value: 0% for the first, 2% for the second.

Compared with `CNC(=O)c1ccccc1Nc1nc(Nc2cccc(CS(C)(=O)=O)c2)ncc1C.O=CO` [GSK1520489], `CC(=O)Nc1nc2cnc(Nc3cc(NC(=O)c4cccc(CC(C)(C)C#N)c4)ccc3C)nc2s1` is lower in “%Inh” value: 99.6% for the first, 24% for the second.

Compared with `C[C@@H]1CNc2c(sc3ccc4nc(-c5ccc(O)cc5)ccc4c23)C(=O)N1`, `CC(C(=O)NC1CCN(c2ccnc(Nc3ccc(F)cc3)n2)C1)c1ccc(Cl)cc1` (centres unmarked) [GSK1379713] is lower in “%Inh” value: 20% for the first, 0% for the second.

Going from `O=C(Nc1cccc(Oc2ccc3nccn3n2)c1)Nc1cccc(C(F)(F)F)c1` to `O=C(Nc1ccccc1)c1cccc(Oc2ccc3nccn3n2)c1`, the “%Inh” value falls from 17% to 0%.

Compared with `NC(=O)Nc1sc(-c2ccc(F)cc2)cc1C(N)=O` [GW789449], `NC(=O)c1ccc(-c2cc3ncnc(SCC(=O)O)c3s2)cc1` is lower in “%Inh” value: 21% for the first, 6% for the second.

Going from `Cc1n[nH]c2cc(Nc3ccnc(Nc4cccc(CN5CCOCC5)c4)n3)ccc12` [GW682569] to `Cc1ccc2c(-c3ccnc(Nc4ccc(C(F)(F)F)cc4)n3)cnn2n1` [GW819776], the “%Inh” value falls from 46% to 0%.

Going from `COC(=O)Nc1nc2cc(Oc3ccc(NC(=O)Nc4cc(C(F)(F)F)ccc4Cl)cc3)ccc2[nH]1.Cl` [GW697465] to `Cn1ccc2ncnc(Oc3ccc(NC(=O)Nc4cccc(C(F)(F)F)c4)c(F)c3)c21`, the “%Inh” value rises from 0% to 28%.

First: O=C1NCCc2[nH]c(-c3ccncc3)cc21
Second: COc1cccc(C2=C(Nc3cccc(Cl)c3)C(=O)NC2=O)c1 [SB-341556]
The “%Inh” value of the first is higher: 13% for the first, 0% for the second.

First: Cl.Cl.NC[C@H](CC1CCCCC1)NC(=O)c1ccc(-c2ccnc3[nH]ccc23)s1 [GSK1581428]
Second: CC(=O)Nc1ccc(-c2cc3ncnc(SCC(=O)O)c3s2)cc1
The “%Inh” value of the first is higher: 11% for the first, 6% for the second.

Going from `O=C(Nc1ccc(Oc2ccc3nc(NC(=O)C4CC4)cn3n2)c(F)c1)c1cccn(-c2ccccc2)c1=O` to `c1ccc(Oc2ccc(Nc3ccnc4ccc(-c5ccccn5)cc34)cc2)cc1` [GW407034], the “%Inh” value falls from 59% to 0%.

First: Cn1ccc2ncnc(Oc3ccc(NC(=O)Nc4cncc(C(F)(F)F)c4)c(Cl)c3)c21
Second: Cn1ccc2ncnc(Oc3ccc(NC(=O)Nc4cnn(C(C)(C)C)c4)c(Cl)c3)c21
The “%Inh” value of the first is lower: 0% for the first, 14% for the second.

`CCn1c(-c2nonc2N)nc2cncc(Br)c21` [SB-738004] was tested, and the “%Inh” value was 15%.
